# Results taken from PubChem BioAssay.
# Several values for one entry are separate records, joined by “and”; a condition that tells them apart may be missing. Equal values may be shown once. Activity calls are given as the source filed them.
# Experiments:
# Albumin (Bos taurus) = Albumin (Bos taurus) (UniProt P02769); assay: bovine serum albumin binders on microarray, profiling panel, artefact control for SMM control protein annotation, biochemical, small-molecule microarray, Alexa647 label, 635/667 nm fluorescence (AID 1118); settings: BSA-A647 binding, fluorescence 635 nm, higher = more signal;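 also: score merges 667 nm emission intensity and signal-to-noise per printed compound spot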
# Sequence of Albumin (Bos taurus) (P02769 whole entry, looked up): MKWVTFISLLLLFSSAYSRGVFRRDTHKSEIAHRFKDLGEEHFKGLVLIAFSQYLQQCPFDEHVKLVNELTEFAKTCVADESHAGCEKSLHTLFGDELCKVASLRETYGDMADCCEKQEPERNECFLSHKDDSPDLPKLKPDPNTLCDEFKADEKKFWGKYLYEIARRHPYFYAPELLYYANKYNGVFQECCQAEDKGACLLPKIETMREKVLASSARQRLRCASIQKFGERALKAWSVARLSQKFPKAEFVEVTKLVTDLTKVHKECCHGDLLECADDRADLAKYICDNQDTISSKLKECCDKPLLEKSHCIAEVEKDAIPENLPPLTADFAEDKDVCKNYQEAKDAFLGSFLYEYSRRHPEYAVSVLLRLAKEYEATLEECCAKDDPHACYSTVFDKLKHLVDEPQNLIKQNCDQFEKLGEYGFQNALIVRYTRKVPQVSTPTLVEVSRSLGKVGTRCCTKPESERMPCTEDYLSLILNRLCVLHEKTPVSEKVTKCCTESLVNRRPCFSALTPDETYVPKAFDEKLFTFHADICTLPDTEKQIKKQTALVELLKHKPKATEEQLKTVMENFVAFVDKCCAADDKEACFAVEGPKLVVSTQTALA
# [1] = small-molecule microarray binders of probe aXIP, primary screen, biochemical, NeuroSMM set, 635/667 nm fluorescence (AID 1119); settings: higher = more signal, called active from +8 up or from −8 down;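 also: probe is the protein aXip251-270 applied at 1 µg/mL to compound-printed slides; binding of probe to printed compounds measured as 667 nm fluorescence plus signal to noise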
# [2] = small-molecule binders of probe aNOTCH3, primary screen, biochemical, small-molecule microarray, 635/667 nm fluorescence (AID 1120); settings: higher = more signal;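 also: probe is a biotin-tagged antibody raised against NOTCH3 rather than NOTCH3 protein; score merges spot fluorescence near 667 nm with spot signal to noise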
# [3] = small-molecule binders of probe aNOTCH2, primary screen, biochemical, small-molecule microarray, 635/667 nm fluorescence (AID 1121); settings: higher = more signal;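 also: score merges feature fluorescence read at 667 nm with its signal to noise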
# [4] = target: Carbonic anhydrase 2 (Homo sapiens) (UniProt P00918); assay: CAII small-molecule binders, profiling panel, biochemical, small-molecule microarray, Alexa647-labelled CAII (AID 1122); settings: CAII-A647 binding fluorescence, higher = more signal
# [5] = COS7 lysate on small-molecule microarray, probe aHis, 635 nm (AID 1123); settings: COS7 cell lysate, fluorescence, higher = more signal;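 also: z-score combines 667nm fluorescence intensity with signal-to-noise per printed compound spot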
# [6] = compound binding in COS7 lysate, probe aLAP1, primary screen, cell lysate, small-molecule microarray (AID 1124); settings: probe aLAP1, fluorescence, higher = more signal;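 also: lysate comes from COS7 cells expressing LAP1 and is applied at 0.3 µg/mL; score merges spot fluorescence near 667 nm with signal-to-noise over triplicate slides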
# Sam68 (KHDRBS1) = assay: Sam68 small-molecule binders, primary screen, biochemical, small-molecule microarray, 635 nm fluorescence (AID 1125); settings: small-molecule microarray binding, higher = more signal;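 also: score merges 667 nm channel intensity with signal to noise over triplicate slides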
# [7] = system: Chordin-like protein 2 (CHRDL2); assay: CHRDL2 small-molecule binders, primary screen, biochemical, small-molecule microarray, 635 nm fluorescence (AID 1126); settings: small-molecule microarray binding, fluorescence 635 nm; higher = more signal;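 also: printed compound slides probed with Chrdl2 protein at 4 µg/mL for 1 h at 4 C; score merges 667 nm emission intensity with signal to noise over three replicate slides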
# [8] = target: Concanavalin-A (Canavalia ensiformis) (UniProt P02866); assay: ConA small-molecule binders, primary screen, artefact control for SMM control protein annotation, biochemical, small-molecule microarray, Alexa647 label, 635 nm (AID 1127); settings: ConA-A647 binding fluorescence, higher = more signal;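 also: z combines 667 nm emission intensity with signal-to-noise across three replicate slides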
# Sequence of Concanavalin-A (Canavalia ensiformis) (P02866 whole entry, looked up): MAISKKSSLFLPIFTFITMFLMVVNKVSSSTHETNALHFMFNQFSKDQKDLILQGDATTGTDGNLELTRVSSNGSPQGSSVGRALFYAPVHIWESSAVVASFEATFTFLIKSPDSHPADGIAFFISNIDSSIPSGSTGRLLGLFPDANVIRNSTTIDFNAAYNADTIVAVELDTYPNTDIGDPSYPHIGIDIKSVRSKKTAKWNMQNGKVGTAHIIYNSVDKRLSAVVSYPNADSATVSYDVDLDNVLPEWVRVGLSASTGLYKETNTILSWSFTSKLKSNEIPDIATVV
Structure (SMILES),composite z-score (Albumin (Bos taurus)),composite Z-score [1],composite z-score [2],composite z-score [3],composite z-score [4],composite z-score [5],composite z-score [6],composite z-score (Sam68 (KHDRBS1)),composite z-score [7],composite z-score [8]
COC(=O)[C@@]1(Cc2ccc(OC)cc2)[C@H]2c3cc(C(=O)N(C)C)n(Cc4ccc(O)c(OC)c4)c3C[C@H]2CN1C(=O)c1ccccc1,1.03 and 0.843,-0.0164 (inactive) and -0.483 (inactive),0.359 and 0.68,0.357 and 0.124,0.893 and 0.406,1.81 and 2.81,1.17 and 0.341,0.725 and 1.22,-1.12 and -0.44,0.311 and 0.836
CON(C)C(=O)c1nnc2c3ccccc3n(S(=O)(=O)c3ccc(C)cc3)c2n1,0.622 and 0.0016,0.891 (inactive) and 0.79 (inactive),-0.0111 and 0.211,-0.104 and -0.109,0.393 and 0.481,0.19 and 1,0.101 and 0.208,0.41 and 1.3,0.828 and 0.553,1.1 and 1.14
CCCCCN1CC=CC23O[C@@H]4C=CCCOC(=O)C4[C@H]2C(=O)N(C(C)CO)[C@@H]3C1=O (stereo not given in full),0.345 and -0.098,-0.0812 (inactive) and -0.45 (inactive),-0.536 and -0.0416,-0.475 and -0.181,0.792 and 0.844,0.654 and 1.55,0.114 and 0.885,0.656 and 0.708,-0.397 and -0.845,-0.0729 and 0.147
COC(=O)c1c2oc(c1C(=O)OC)C(=O)N[C@@H](Cc1ccccc1)Cn1cc(nn1)C1(CCCCC1)NC(=O)N[C@H](CO)CC2,-0.14 and 0.517,0.167 (inactive) and 0.77 (inactive),0.13 and 0.0613,0.0165 and -0.0761,0.713 and -0.0749,1.72 and 0.833,0.376 and 0.0667,1.08 and 0.939,0.518 and 0.124,0.634 and 0.427
O=c1n(-c2ccccc2)c(=O)n2n1CC[C@@H]1C(=NOC[C@@H](O)COCc3ccco3)[C@H]3O[C@H]3[C@@H](O)[C@@H]12,-0.73 and 0.143,-0.014 (inactive) and 0.545 (inactive),-0.173 and -0.268,-0.122 and -0.174,-0.14 and 0.0148,-0.251 and -0.862,-0.0025 and -0.111,0.623 and -0.34,1.31 and 0.628,-0.331 and 0.101
CCCCN1CC=CC23O[C@@H]4C=CCCOC(=O)C4[C@H]2C(=O)N(C(C)CO)[C@@H]3C1=O (stereo not given in full),-0.12 and -0.441,-0.238 (inactive) and -0.166 (inactive),-0.222 and -0.0647,-0.21 and -0.147,0.837 and 0.777,0.462 and 0.472,0.216 and 0.436,0.206 and -0.0241,0.375 and -0.0584,-1.63 and 0.0212
CCOC(=O)C[C@H]1[C@H](OC(=O)c2ccccc2-c2ccccc2)[C@@H](NC(=O)c2ccccc2)c2cc(OCCCO)ccc2N1C(=O)c1ccc2ccccc2n1,0.369 and 0.645,0.095 (inactive) and 0.291 (inactive),0.0223 and 0.228,-0.0073 and -0.0357,0.348 and 0.0749,0.25 and 0.958,0.0741 and 0.356,0.443 and 1.2,0.243 and 0.175,0.436 and 1.04
CCOC(=O)[C@@H]1CC=C2CC1C(=O)N1CCC[C@@H]1[C@H]2O[Si](C)(C)C(C)(C)C (stereo not given in full),-0.657 and -0.964,0.047 (inactive) and -0.365 (inactive),-0.227 and -0.352,-0.147 and -0.202,-0.33 and -0.492,-0.273 and -0.211,-0.687 and -0.442,-1.04 and -1.8,-0.486 and -0.0717,-2.59 and -3.25
CC(C)CON=C1C[C@@H](O)[C@@H](O)[C@@H]2[C@@H]3C(=O)N(c4cccc(Oc5ccccc5)c4)C(=O)[C@@H]3CC[C@H]12,0.529,-0.116 (inactive),-0.0077,-0.118,0.315,0.328,-0.216,0.594,0.22,0.882
C=CCN(CCCCC)C(=O)C1N(c2c(Cl)cccc2CO)C(=O)C2C(C(=O)O)C3C=CC21O3 (stereo not given),-1.16 and -0.735,-0.823 (inactive) and 0.131 (inactive),-0.508 and -0.548,-0.245 and -0.184,0.846 and 0.315,-0.115 and -0.621,-0.0989 and -0.178,-0.331 and -0.297,-2.24 and -2.28,-1.5 and -0.938
